Screening results deposited in PubChem by National Center for Advancing Translational Sciences (NCATS).
VACV Venus inh: qHTS for Stage-Specific Inhibitors of Vaccinia Orthopoxvirus: Venus Reporter Primary qHTS; Vaccinia virus Venus reporter expression, fluorescence; Potency, µM (series often up to 36.5 µM), without a hit: top-dose activity change, negative = inhibition, actives largely listed as inhibitors; 0.46% of 330,000 active; AID 720580, 2013; calls by dose curve; tested in A549 cells; note: potency is the fitted concentration of half-maximal effect; nearly all actives have a fitted effect of over 30% in size
FMDV antiviral: High Throughput Screening for Foot and Mouth Disease Virus Antivirals | AID 1159524, 2015 | 1.2% of 410,000 active | Potency, µM (highest dose often 57.9 µM), for inactives: top-dose activity change, negative = inhibition, hits mostly inhibitors | FMDV antiviral cell-based qHTS; calls by dose curve; tested in HEK293T cells; note: read-out not given here; potency is the fitted concentration of half-maximal effect; nearly all actives have a fitted effect of over 45% in size
Lassa entry inh: qHTS for Inhibitors of binding or entry into cells for Lassa Virus. Potency, µM (titrated, usually from 37.9 µM), inactives show at the highest dose activity change, negative = inhibition, most hits filed as inhibitors. 1.2% of 300,000 active. Lassa virus pseudotype entry inhibition, cell reporter; calls by dose curve; tested in HEK293 cells; note: potency is the fitted concentration of half-maximal effect; nearly all actives have a fitted effect of over 50% in size
VACV mCherry inh: qHTS for Stage-Specific Inhibitors of Vaccinia Orthopoxvirus: mCherry Reporter Primary qHTS; Vaccinia virus mCherry reporter infection, fluorescence; Potency, µM (highest dose often 36.5 µM), for the others: top-dose activity change, negative = inhibition, hits mostly inhibitors; 0.63% of 310,000 active; AID 720579, 2013; calls by dose curve; tested in A549 cells; note: potency is the fitted concentration of half-maximal effect; nearly all actives have a fitted effect of over 35% in size
HCMV antiviral: qHTS Assay for inhibitors of the human cytomegalovirus (HCMV); 4.5% of 410,000 active; HFF cells, HCMV-luciferase reporter, 72 h; active compounds read low; activity change, negative = inhibition, % at 57.5 µM; in the data active = activity change below about -60%; inconclusive = no clear call, values can overlap the other calls; inactive = above about -39%
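Human foreskin fibroblasts infected with luciferase-reporter HCMV at MOI 1 PFU/cell, compounds at two doses. Luciferase measured 72 h post infection; normalized to buffer-only basal and Salinomycin (10uM) controls.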
Marburg entry inh: qHTS for inhibitors of binding or entry into cells for Marburg Virus; Potency, µM (doses to about 37.8 µM), inactives show at the highest dose activity change, negative = inhibition, hits mostly inhibitors; 1.8% of 300,000 active; Marburg virus pseudotyped entry inhibition, cell reporter; AID 540276, 2011; calls by dose curve; tested in HEK293 cells; note: potency is the fitted concentration of half-maximal effect
Numbers without * were called inactive; i = inactive; ? = inconclusive; · = not tested or not shown; ! = a repeat was not active; [ ] = another dose, or the depositor's remark. Sampled rows, rich in hits. Any-hit rate of the full collection: about 6.5%. % is set by controls: 0 for no effect and ±100 for the full control effect.

SMILES	VACV Venus inh	FMDV antiviral	Lassa entry inh	VACV mCherry inh	HCMV antiviral	Marburg entry inh
CC1(Cc2cc(Cl)ccc2C(F)(F)F)C(=O)Nc2ccc(OC(F)(F)F)cc21 (configuration not stated)	-26%	?	·	14%	·	·
Cc1cc(NC(=O)CCN2C(=O)C3C4C=CC(C4)C3C2=O)ccc1Br (configuration not stated)	-13%	14%	·	-15%	-68*	-5%[46.1 µM]
CCN(C(=O)c1cc2c(=O)oc3ccc(C)cc3c2s1)c1ccccc1F	-14%	-8%	5%[46.1 µM]	-9%	1	11%[46.1 µM]
O=C(Nc1ccc(OC(F)(F)F)cc1)Nc1cccnc1	·	43%	·	·	23	·
CC1(C)c2ccccc2N2CC(=O)N[C@@]21/C=C/C=C/c1ccccc1	-16%	-28%	6%	-23%	-66*	?
Cc1nn2cc(-c3ccc(N)cc3)nc2s1	-10%	29%	?	-19%	15	-10%
CC1CCCCN1C(=O)COC(=O)/C=C/c1ccc2ccccc2n1 (configuration not stated)	?	51%	·	?	-84*	·
Cc1cccc(NC(=O)CSc2nc3ccccc3c3nc(CCc4c(C)n[nH]c4C)nn23)c1	-16%	?	?	-29%	-82*!	18µM*
Cc1ccc(-c2c[n+](Cc3ccc(Cl)c(Cl)c3)c3n2CCC3)cc1	-23%	-22%	?	-23%	-99*	?
COc1cc(/C=C/c2[nH]c(=O)[nH]c(=O)c2[N+](=O)[O-])ccc1OCCC(C)C	-4%	28µM*	?	-7%	-24	-30%[46.1 µM]
COc1ccc(/C=C/C(=O)Nc2ccc(-c3nnc4n3CCCCC4)cc2)c(OC)c1	-27%	-29%	-2%	13%	-74*	8%
CCn1c(SCC(=O)NCc2ccco2)nnc1-c1cccc(N(C)C)c1	-21%	·	·	-3%	·	·
S=C(NCc1ccco1)Nc1ccc(Cl)cc1	-8%	70%	-13%	-20%	-10	-17%
Cc1ccc(S(=O)(=O)Nc2cc(Cl)c(O)c3ncccc23)cc1	?	-12%	?	?	-98*	?
CC1CCc2c(sc3nnn(CC(=O)Nc4cccc(C(F)(F)F)c4)c(=O)c23)C1 (configuration not stated)	-4%	-8%	2%[46.1 µM]	-11%	6	3%[46.1 µM]
O=C(c1ccc2c(c1)OCCO2)N(Cc1cccnc1)c1nc2c(F)cc(F)cc2s1	-9%[7.34 µM]	0%	?	-11%[7.34 µM]	-29	·
CCCCCCCCCCCCCCCC(=O)OC(CC(=O)O)C[N+](C)(C)C (configuration not stated)	?	-23%	?	?	43	22µM*!
O=C(Cn1cc(COc2ccc([N+](=O)[O-])cc2)nn1)c1ccc(O)cc1	·	·	5%[46.1 µM]	·	·	·
Cc1ccc(SCc2cc(=O)[nH]c(Nc3nc(C)c4cccc(C)c4n3)n2)cc1	-6%	22%	-51%[14.3 µM]	-7%	65	9.2µM*
Cc1csc(NC(=O)c2ccc(Cn3nc(C)c(Br)c3C)o2)n1	?	22µM*	11µM*	?	-16	?
Cc1cccc(N2CCN(C(=O)c3ccc(CNc4c(N5CCC(C)CC5)c(=O)c4=O)cc3)CC2C)c1 (configuration not stated)	?	?	·	-12%	-60*	·
CC12CCC(=O)C=C1CCC1C2C(O)CC2(C)C1CCC21OCC1=O (configuration not stated)	-6%	-5%	10%[46.1 µM]	i	-92*	?
Cc1cccc(NC(=O)C(=O)NCCc2sc(-c3ccccc3)nc2C)c1C	0%	-8%	19%[46.1 µM]	?	21	·
Cc1cc(C)n2nc(SCC(=O)Nc3ccccc3)nc2n1	-13%	-10%	-2%[46.1 µM]	-4%	-63*!	?
COc1cccc(/C=N/NC(=O)C(=O)N/N=C/c2cccc(OC)c2O)c1O	2%	4%	?	-7%	-28	?
SMILES	VACV Venus inh	FMDV antiviral	Lassa entry inh	VACV mCherry inh	HCMV antiviral	Marburg entry inh
CC(=O)c1ccc(-c2cc(F)cc3c2OC(CNC(=O)Cc2cn4ccsc4n2)C3)s1 (configuration not stated)	3%	7%	·	-14%	·	·
Cc1ccc(S(=O)(=O)NCc2ccc(C(=O)N3CCN(c4ccc([N+](=O)[O-])cc4)CC3)cc2)cc1	·	?	·	·	-98*	·
COc1ccc(C)cc1NC(=O)CN1C(=O)c2ccccc2S1(=O)=O	6%	-14%	·	1%	-60*	·
COC(C(=O)C(O)C(C)O)C1Cc2cc3cc(OC4CC(OC5CC(O)C(O)C(C)O5)C(O)C(C)O4)c(C)c(O)c3c(O)c2C(=O)C1OC1CC(OC2CC(OC3CC(O)C(OC)C(C)O3)C(O)C(C)O2)C(O)C(C)O1 (configuration not stated)	?	3%	0%	?	-98*	-26%
O=C(CSc1c2c(nc3cc(Cl)ccc13)CCCC2)NCc1ccccc1Cl	-20%	?	?	-17%	-80*	?
COC(=O)C1=C[C@@]2(c3ccc(F)cc3[C@@H](OC)[C@@H]2C)[C@@H]2C=C[C@H]1C2	·	·	·	·	·	2%[14.2 µM]
Cc1ccc(N=Nc2ccc3ccccc3c2O)cc1	5%	7.9µM*	4.5µM*	-8%	?	?
O=C(NCCc1csc2nc(-c3cccc(F)c3)nn12)c1ccc(Br)o1	6%	-23%	2%[46.1 µM]	-1%	-10	·
CC(=NNC(=S)Nc1ccc(C)cc1)c1ccccn1	?	0%	?	?	-94*	?
COc1ccc(CN2C(=O)C(n3ccc4ccccc43)c3cc(F)ccc32)cc1 (configuration not stated)	·	·	·	·	14	·
Cc1ccc(C(=O)N(Cc2cc3cccc(C)c3nc2N(C)C)CC2CCCO2)cc1 (configuration not stated)	0%	-5%	·	-3%	·	·
O=C(Cn1ncc(Cl)c(Cl)c1=O)NC(=O)NC1CCCCC1	?	35µM*	?	-35%	-94*	11µM*
CCOc1cc(/C=C2\C(=O)N(Cc3ccc(C)cc3)C(C)=C2C(=O)OC)ccc1O	-19%	35µM*	?	·	23	2%
COc1ccc(CCN(C)Cc2ccc(OCc3ccccc3)c(OC)c2)cc1OC	-18%	4%	-10%	i	-8	?
COC(=O)[C@@H]1[C@@H](CO)[C@@H]2Cn3c(cccc3=O)[C@H]1N2Cc1ccccc1OC	·	·	·	·	19	·
O=C(c1cccnc1)N1CC(=O)N2[C@@H](CO)[C@H](c3ccc(Br)cc3)[C@@H]2C1	·	·	·	·	4	·
O=[N+]([O-])c1cc(-c2ccccc2)cc([N+](=O)[O-])c1O	-10%	?	4%[46.1 µM]	-14%	-87*	-2%[46.1 µM]
CC1CCN(C(=O)C2CCN(S(=O)(=O)c3cc(Cl)ccc3Cl)CC2)CC1	-4%	-19%	?	2%	-87*	-9%[46.1 µM]
